Assay results: ChEMBL document CHEMBL1961873, “Compounds: GSK PKIS; Assays: Nanosyn kinase panel” (2012)

Columns and labels:
[1] = molecular target: RAF proto-oncogene serine/threonine-protein kinase (Homo sapiens) (UniProt P04049); settings: at 1 µM;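 note: values are the mean percent inhibition of CRAF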
[2] = molecular target: T1, Interleukin-1 receptor-associated kinase 4 (Homo sapiens) (UniProt Q9NWZ3); settings: at 0.1 µM
T1 sequence (whole entry): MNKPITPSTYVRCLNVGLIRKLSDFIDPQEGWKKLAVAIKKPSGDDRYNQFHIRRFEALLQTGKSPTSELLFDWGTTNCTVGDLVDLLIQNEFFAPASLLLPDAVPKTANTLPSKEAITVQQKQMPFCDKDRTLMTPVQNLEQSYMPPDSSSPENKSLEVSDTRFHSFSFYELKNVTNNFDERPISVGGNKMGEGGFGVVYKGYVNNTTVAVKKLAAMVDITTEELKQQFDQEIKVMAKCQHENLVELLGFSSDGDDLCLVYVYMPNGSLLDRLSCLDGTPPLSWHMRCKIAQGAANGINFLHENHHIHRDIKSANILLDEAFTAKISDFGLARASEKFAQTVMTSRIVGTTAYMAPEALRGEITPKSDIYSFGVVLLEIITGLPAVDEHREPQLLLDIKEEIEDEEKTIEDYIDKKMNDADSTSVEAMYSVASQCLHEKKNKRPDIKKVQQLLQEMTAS

[3] = molecular target: T1, Interleukin-1 receptor-associated kinase 4 (Homo sapiens); settings: at 1 µM
[4] = molecular target: Leucine-rich repeat serine/threonine-protein kinase 2 (Homo sapiens) (UniProt Q5S007); settings: at 0.1 µM
Leucine-rich repeat serine/threonine-protein kinase 2 (Homo sapiens), sequence (Q5S007 whole entry): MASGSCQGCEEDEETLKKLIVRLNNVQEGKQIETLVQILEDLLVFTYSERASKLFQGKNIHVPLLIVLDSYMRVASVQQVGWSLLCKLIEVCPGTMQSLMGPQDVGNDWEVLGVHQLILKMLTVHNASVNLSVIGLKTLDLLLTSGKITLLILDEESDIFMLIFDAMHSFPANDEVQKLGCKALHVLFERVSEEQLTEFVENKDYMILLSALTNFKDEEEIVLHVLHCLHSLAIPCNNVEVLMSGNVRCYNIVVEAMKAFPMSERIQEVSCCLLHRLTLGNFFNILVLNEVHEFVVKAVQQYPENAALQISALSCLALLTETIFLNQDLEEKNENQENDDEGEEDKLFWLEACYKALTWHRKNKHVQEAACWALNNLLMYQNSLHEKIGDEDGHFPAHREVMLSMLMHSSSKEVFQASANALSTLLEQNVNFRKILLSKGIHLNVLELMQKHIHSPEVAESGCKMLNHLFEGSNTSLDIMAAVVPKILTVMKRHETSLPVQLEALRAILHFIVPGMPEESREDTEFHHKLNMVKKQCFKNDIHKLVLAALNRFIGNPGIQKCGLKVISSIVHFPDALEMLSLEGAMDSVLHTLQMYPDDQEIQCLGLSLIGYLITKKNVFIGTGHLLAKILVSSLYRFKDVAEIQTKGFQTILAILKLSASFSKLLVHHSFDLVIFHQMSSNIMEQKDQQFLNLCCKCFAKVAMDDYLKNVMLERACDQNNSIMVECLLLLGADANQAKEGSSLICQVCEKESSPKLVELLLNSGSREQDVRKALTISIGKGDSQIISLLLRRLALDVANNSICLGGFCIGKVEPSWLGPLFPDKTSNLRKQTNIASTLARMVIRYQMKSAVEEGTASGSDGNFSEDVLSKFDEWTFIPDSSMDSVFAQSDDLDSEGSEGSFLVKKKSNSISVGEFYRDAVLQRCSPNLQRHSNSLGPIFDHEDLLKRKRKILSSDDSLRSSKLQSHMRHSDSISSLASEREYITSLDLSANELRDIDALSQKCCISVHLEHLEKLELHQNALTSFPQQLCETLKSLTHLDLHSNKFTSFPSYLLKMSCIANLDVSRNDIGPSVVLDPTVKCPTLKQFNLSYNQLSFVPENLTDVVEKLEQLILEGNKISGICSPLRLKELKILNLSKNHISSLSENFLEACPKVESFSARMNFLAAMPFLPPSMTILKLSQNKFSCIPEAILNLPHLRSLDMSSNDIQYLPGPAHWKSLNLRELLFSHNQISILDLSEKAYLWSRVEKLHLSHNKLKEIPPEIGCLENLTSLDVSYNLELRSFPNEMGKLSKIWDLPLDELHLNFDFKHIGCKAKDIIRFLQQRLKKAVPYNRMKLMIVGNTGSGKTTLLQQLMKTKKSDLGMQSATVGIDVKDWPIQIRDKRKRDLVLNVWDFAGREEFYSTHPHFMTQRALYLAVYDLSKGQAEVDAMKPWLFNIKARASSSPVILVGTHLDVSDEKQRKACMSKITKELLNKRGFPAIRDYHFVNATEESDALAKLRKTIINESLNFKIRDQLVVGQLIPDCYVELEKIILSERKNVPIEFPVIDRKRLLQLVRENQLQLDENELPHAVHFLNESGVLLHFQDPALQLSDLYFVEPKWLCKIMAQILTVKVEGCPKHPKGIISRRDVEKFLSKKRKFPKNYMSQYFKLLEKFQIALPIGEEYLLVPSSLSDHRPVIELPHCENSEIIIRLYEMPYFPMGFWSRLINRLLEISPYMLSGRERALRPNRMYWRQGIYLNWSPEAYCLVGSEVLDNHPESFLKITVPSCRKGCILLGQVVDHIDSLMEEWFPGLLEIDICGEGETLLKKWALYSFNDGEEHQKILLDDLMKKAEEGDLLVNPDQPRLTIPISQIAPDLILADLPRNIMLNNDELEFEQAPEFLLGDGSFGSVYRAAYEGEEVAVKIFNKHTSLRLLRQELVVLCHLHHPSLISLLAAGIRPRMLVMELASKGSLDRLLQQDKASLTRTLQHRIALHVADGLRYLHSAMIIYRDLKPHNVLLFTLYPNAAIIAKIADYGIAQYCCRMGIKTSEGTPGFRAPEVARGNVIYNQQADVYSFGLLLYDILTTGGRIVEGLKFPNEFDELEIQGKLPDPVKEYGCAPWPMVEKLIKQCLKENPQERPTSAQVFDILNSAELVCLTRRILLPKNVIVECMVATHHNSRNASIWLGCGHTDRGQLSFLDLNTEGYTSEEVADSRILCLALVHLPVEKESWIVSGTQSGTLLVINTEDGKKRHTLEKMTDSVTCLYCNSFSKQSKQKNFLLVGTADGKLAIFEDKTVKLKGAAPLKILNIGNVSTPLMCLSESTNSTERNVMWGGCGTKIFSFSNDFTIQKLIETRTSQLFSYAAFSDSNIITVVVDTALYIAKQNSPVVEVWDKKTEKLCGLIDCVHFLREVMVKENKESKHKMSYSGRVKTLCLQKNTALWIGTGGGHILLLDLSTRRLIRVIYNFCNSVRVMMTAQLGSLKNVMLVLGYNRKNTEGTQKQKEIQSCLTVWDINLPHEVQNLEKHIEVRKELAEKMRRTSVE

[5] = molecular target: Leucine-rich repeat serine/threonine-protein kinase 2 (Homo sapiens) (UniProt Q5S007); settings: at 1 µM
[6] = tested on: Leucine-rich repeat serine/threonine-protein kinase 2 (Homo sapiens), Q5S007 [G2019S]; settings: at 0.1 µM
Leucine-rich repeat serine/threonine-protein kinase 2 (Homo sapiens), Q5S007 [G2019S], sequence (Q5S007 whole entry G2019S): as the sequence (Q5S007 whole entry) above, with G2019S counted along it

[7] = tested on: Leucine-rich repeat serine/threonine-protein kinase 2 (Homo sapiens), Q5S007 [G2019S]; settings: at 1 µM

RAF proto-oncogene serine/threonine-protein kinase (Homo sapiens), sequence (P04049 whole entry): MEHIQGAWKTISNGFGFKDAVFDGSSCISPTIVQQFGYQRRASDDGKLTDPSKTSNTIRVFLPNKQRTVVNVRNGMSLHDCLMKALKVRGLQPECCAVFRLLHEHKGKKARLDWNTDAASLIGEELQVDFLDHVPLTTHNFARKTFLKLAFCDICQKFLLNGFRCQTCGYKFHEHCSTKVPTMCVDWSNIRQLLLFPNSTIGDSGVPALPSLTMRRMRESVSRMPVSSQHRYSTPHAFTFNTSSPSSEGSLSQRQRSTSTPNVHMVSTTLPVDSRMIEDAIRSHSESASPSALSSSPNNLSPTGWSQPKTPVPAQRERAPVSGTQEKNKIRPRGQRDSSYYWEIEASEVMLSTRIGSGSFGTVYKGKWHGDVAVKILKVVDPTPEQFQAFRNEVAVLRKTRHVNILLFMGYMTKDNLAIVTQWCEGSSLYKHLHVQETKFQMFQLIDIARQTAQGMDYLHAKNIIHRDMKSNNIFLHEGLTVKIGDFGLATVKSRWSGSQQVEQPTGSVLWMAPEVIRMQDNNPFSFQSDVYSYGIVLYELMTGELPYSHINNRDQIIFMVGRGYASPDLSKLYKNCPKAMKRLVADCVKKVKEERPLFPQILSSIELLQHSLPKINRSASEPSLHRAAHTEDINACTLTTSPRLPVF

Row | SMILES | inhibition [1] | inhibition [2] | inhibition [3] | inhibition [4] | inhibition [5] | inhibition [6] | inhibition [7]
1 | Fc1ccc(-c2ncn(CCCN3CCOCC3)c2-c2ccncc2)cc1 | -5.69% | 3.04% | -0.71% | 0.7% | 3.28% | 1.27% | 4.28%
2 | Cc1ccc(C(=O)NC2CCC2)cc1-c1ccc(C(=O)NCC2CC2)cc1 | -1.36% | 3.77% | 1.51% | 2.63% | 2.18% | 2.78% | 5.64%
3 | CCc1nccc2c1nc(-c1nonc1N)n2CC | -5.16% | 2.27% | -1.82% | 0.68% | 2.47% | 0.78% | 2.99%
4 | NC(=O)c1cc(-c2ccc(F)cc2)cc(-c2ccncc2)c1N | 8.69% | 2.99% | 1.61% | 0.64% | 0.67% | 0.41% | 0.77%
5 | COc1cc2ncn(-c3cc(OCCc4ccccc4)c(C(N)=O)s3)c2cc1OC | -9.47% | 2.95% | 0.72% | 4.52% | 10.8% | 6.42% | 32.5%
6 | COc1cccc(-n2cnc3c(N/N=C/c4ccncc4)ncnc32)c1 | -4.3% | -2.35% | 0.01% | -1.76% | 7.17% | 0.11% | 18.1%
7 | NC(=O)c1cc(-c2ccncc2)cc(-c2ccccc2)c1N | -6.49% | 2.85% | 2.52% | 3.59% | 8.2% | 4.3% | 12.3%
8 | C/C(Nc1ccc(S(N)(=O)=O)cc1)=C1/C(=O)Nc2ccccc21 | -3.52% | 2.06% | 0.3% | 3.27% | 18.4% | 11.4% | 47.1%
9 | C[C@@H](Oc1cc(-n2cnc3ccc(OC4CCN(C)CC4)cc32)sc1C(N)=O)c1ccccc1Cl | 0.92% | 1.54% | 3.69% | -3.8% | 6.57% | -1.8% | 13.5%
10 | CN(C)c1ccc2c(c1)/C(=C/Nc1ccc(S(N)(=O)=O)cc1)C(=O)N2 | -6.53% | 2.88% | 0.86% | 5.77% | 16.7% | 7.03% | 36.4%
11 | NC(=O)Cc1ccccc1Oc1nccc(-c2c(-c3ccc(F)cc3)ncn2C2CCNCC2)n1 | -7.05% | 3.72% | 1.16% | 6.61% | 2.56% | 6.11% | 8.33%
12 | CCc1cccc(CC)c1/C=C/c1cncc(C(=O)NC)c1 | -1.79% | -3.49% | 1.51% | 3.05% | 4.51% | 2.33% | 7.93%
13 | COc1ccc2ncn(-c3cc(O[C@H](C)c4ccccc4Cl)c(C(N)=O)s3)c2c1 | 0.5% | 1.46% | 1.82% | -2.19% | 9.87% | 2.01% | 20.2%
14 | O=C1Nc2ccc(I)cc2C1=Cc1cc(Br)c(O)c(Br)c1 | 11.3% | 1.47% | 2.1% | 19.2% | 71.9% | 37.4% | 78%
15 | CS(=O)(=O)CCNCc1cc(-c2cc3c(Nc4ccc(OCc5cccc(F)c5)c(Cl)c4)ncnc3s2)cs1 | -3.41% | 2.58% | 3.31% | 0.31% | 4.51% | 1.2% | 5.39%
16 | NS(=O)(=O)c1ccc(Nc2cc(-c3ccc(O)c(F)c3)n[nH]2)cc1 | 0.94% | 3.6% | -1.08% | 1.51% | 13.2% | 4.54% | 29.7%
17 | CS(=O)(=O)CCNCc1ccc(-c2ccc3ncnc(Nc4ccc(OCc5ccccc5)c(Br)c4)c3c2)o1 | 3.63% | 0.92% | 1.52% | -4.59% | -6.11% | -1.19% | -0.13%

Row | SMILES | inhibition [1] | inhibition [2] | inhibition [3] | inhibition [4] | inhibition [5] | inhibition [6] | inhibition [7]
18 | COc1cc2ncn(-c3cc(OCc4cccs4)c(C(N)=O)s3)c2cc1OC | 6.17% | -3.1% | 1.66% | 2.29% | 9.04% | 15.9% | 54%
19 | CCS(=O)(=O)c1ccc(OC)c(Nc2ncc(-c3cccc(-c4ccccc4F)c3)o2)c1 | -8.29% | 1.45% | 0.38% | 1.95% | 11.6% | 4.86% | 19.5%
20 | Fc1ccc(-c2c(-c3ccncc3)nc3n2CCS3)cc1 | -2.98% | 1.96% | 1.7% | -3.32% | -2.49% | -1.05% | 0.48%
21 | COc1cc(Nc2ncc3c(C)nc(-c4cccc(C(F)(F)F)c4)n3n2)cc(OC)c1OC | -2.3% | -2.83% | 1.37% | 8.04% | 17.4% | 11.1% | 39.6%
22 | Cc1ccc(NC(=O)c2ccoc2)cc1-c1ccc(C(=O)NCC2CC2)cc1 | -0.41% | 1.67% | 2% | 1.24% | 4.06% | 2.32% | 2.75%
23 | NS(=O)(=O)c1ccc(N/N=C2\C(=O)Nc3ccc(-c4cnco4)cc32)cc1 | -0.01% | 0.31% | 1.08% | 9.37% | 52.5% | 32.2% | 55.8%
24 | CN(C)CCCNc1nccc(-c2c(-c3ccc(F)cc3)nn3cc(C(F)(F)F)ccc23)n1 | 0.11% | -2.77% | 1.66% | -2% | 1.95% | -0.33% | 2.73%
25 | CN1CCN(CCCNc2nc3ccc(Oc4ccc(NC(=O)Nc5cc(C(F)(F)F)ccc5F)cc4)cc3[nH]2)CC1 | -5.93% | -3.98% | 1.11% | 0.2% | 9.72% | 0.21% | 4.43%
26 | NCc1ccc(-n2c(-c3nonc3N)nc3cnccc32)cc1 | 3.91% | -0.81% | 2.35% | 17.2% | 53.5% | 22% | 54.1%
27 | Fc1ccc(-c2ncn(C3CCNCC3)c2-c2ccnc(Oc3ccc4c(c3)OCO4)n2)cc1 | -0.17% | 2.54% | 2.7% | 5.57% | 11.2% | 6.45% | 10.9%
28 | Fc1ccc(-c2ncn(C3CCNCC3)c2-c2ccnc(Oc3ccc(F)c(F)c3)n2)cc1 | -0.68% | 1.33% | 1.17% | -3.16% | -4.05% | 0.63% | 2.39%
29 | O=C1Nc2ccccc2/C1=C/Nc1ccc(-n2cncn2)cc1 | 5.44% | 2.2% | 2.52% | 4.2% | 9.2% | 6.6% | 23.9%
30 | c1ccc(Oc2ccc(Nc3ncc(-c4ccccc4)o3)cc2)cc1 | 1.5% | 1.75% | 0.97% | 1.55% | 3.95% | 4.15% | 6.81%
31 | O=C(Nc1n[nH]c2cc(-c3ccccc3)ccc12)C1CC1 | 1.41% | 2.36% | 2.04% | 2.57% | 6.05% | 3.85% | 7.95%
32 | COc1cccc(/C=N/Nc2ncnc3c2cnn3-c2cccc(OC)c2)c1 | -1.82% | 1.63% | 2.48% | -1.62% | 0.55% | 0.17% | 5.07%
33 | CCC(=O)Nc1ccc(C)c(-c2ccc(C(=O)NCC3CC3)cc2)c1 | -0.29% | 1.62% | 2.19% | -0.86% | 1.68% | 0.68% | 2.28%
34 | Fc1ccc(-c2nc3n(c2-c2ccncc2)CCS3)cc1 | -0.15% | 3.38% | 2.37% | -3.58% | -3.17% | -0.21% | -0.63%
